Data reported in PubChem BioAssay (Tox21).
Records with an inconclusive call do not appear. Calls of active or inactive are those of the source. Unless noted, calls come from the whole dose curve.

Experiments:
[1] = qHTS assay to identify small molecule agonists of the sonic hedgehog signaling (Shh) pathway (AID 1259368);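 note: NIH/3T3-derived 3T3Gli1-Luc cells carrying a stable Gli1-driven firefly luciferase reporter; series mostly up to about 92 µM; nearly all actives have a fitted effect of over 15% in size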
In short: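 A Gli1 transcriptional response element controlled firefly luciferase in 3T3Gli1-Luc cells. Compounds and a positive control were added 4 hr after plating, and cells were incubated a further 24 hr at 37 C before luminescence detection.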

[2] = qHTS assay to identify small molecule antagonists of the sonic hedgehog signaling (Shh) pathway (AID 1259369); note: nearly all actives have a fitted effect of over 45% in size; note: potency is the fitted concentration of half-maximal effect
In short: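 For antagonist detection, the reporter line received test compounds together with conditioned medium, incubated 24hr at 37 C, 5% CO2, then luminescence was recorded following 30min room-temperature luciferase reagent incubation.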

[3] = qHTS assay to identify small molecule agonists of the androgen receptor (AR) signaling pathway in the presence of an antagonist - cell viability counter screen (AID 1259379; active = well fitted curve in the direction sought with a large enough effect in the repeat runs; an effect the other way counts as inactive or inconclusive;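 note: MDA-kb2 human breast cancer cells carrying an MMTV luciferase reporter; series mostly up to about 92 µM; nearly all actives have a fitted effect of over 25% in size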)
In short: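 Seed MDA-kb2 at 3,000 cells/well; incubate 5 hr, 37C, 0% CO2. Add nilutamide to 3.0uM final, then pin compounds at 15 concentrations. Incubate 16 hr. Add CellTiter-Fluor at 15 hr, read fluorescence after 1 hr.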

[4] = molecular target: Androgen receptor (Homo sapiens) (UniProt P10275); assay: qHTS assay to identify small molecule agonists of the androgen receptor (AR) signaling pathway in the presence of an antagonist (AID 1259381); note: nearly all actives have a fitted effect of over 15% in size
In short: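 Test compounds at 15 concentrations were incubated for 16hr with MDA-kb2 reporter cells in presence of 3.0uM nilutamide (final). Signal: ONE-Glo luciferase luminescence.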

[5] = qHTS assay to identify small molecule agonists or antagonists of the thyroid stimulating hormone receptor (TSHR) signaling pathway - wild type cell line counter screen (AID 1259384)
In short: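 Wild-type HEK293 cells were plated 18 h at 37 C/5% CO2, pin-dosed with compound plus Ro20-1724 medium, held 30 min at room temperature, then given cAMP-d2 and anti-cAMP-cryptate; fluorescence was read after 1 h. Fifteen concentrations, triplicate.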

[6] = molecular target: Thyrotropin receptor (Homo sapiens) (UniProt P16473); assay: qHTS assay to identify small molecule antagonists of the thyroid stimulating hormone receptor (TSHR) signaling pathway (AID 1259385); note: nearly all actives have a fitted effect of over 20% in size
In short: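 TSHR-HEK293 cells were plated and held 18 h at 37C/5% CO2, then given compound plus Ro20-1724 and stimulated with TSH at 1.5 ng/mL final. After 30 min at room temperature, cAMP was detected with cAMP-d2/anti-cAMP-cryptate (1 h) by fluorescence.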

[7] = qHTS assay to identify small molecule agonists of the estrogen receptor alpha (ER-alpha) signaling pathway in the presence of an antagonist - cell viability counter screen (AID 1259386; active = well fitted curve in the direction sought with a large enough effect in the repeat runs; an effect the other way counts as inactive or inconclusive;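 note: series mostly up to about 92 µM; cells exposed to compounds for 22 h at 37 °C before the viability read; nearly all actives have a fitted effect of over 30% in size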)
In short: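 Viability counter screen using VM7Luc4E2 (full-length ER-alpha, four ERE-luciferase). The cells were treated with compounds alongside ICI-182,780 10.0nM for 22hr, and live-cell protease fluorescence was quantified with CellTiter-Fluor.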

[8] = molecular target: Progesterone receptor (Homo sapiens) (UniProt P06401); assay: qHTS assay to identify small molecule agonists of the progesterone receptor (PR) signaling pathway (AID 1346784); note: nearly all actives have a fitted effect of over 30% in size; note: potency is the fitted concentration of half-maximal effect
In short: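 The screen uses PR-UAS-bla HEK 293T cells in charcoal-stripped serum (2%). Compounds are applied for 16 hr at 37C after a 6 hr pre-incubation, and reporter activity is detected with a FRET beta-lactamase substrate after 2 hr at room temperature.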

[9] = qHTS assay to identify small molecule antagonists of the TGF-beta/Smad signaling pathway - cell viability counter screen (AID 1346824; active = well fitted curve in the direction sought with a large enough effect in the repeat runs; an effect the other way counts as inactive or inconclusive; note: nearly all actives have a fitted effect of over 50% in size)
In short: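 SBE-bla HEK 293T cells were plated overnight at 37 C, then given compounds in DMSO plus TGF-beta1 (added as 0.25 ng/mL solution) for 5 hr. After the bla read, CellTiter-Glo was added to the same wells and luminescence read after 30 min at room temperature.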

[10] = qHTS assay to identify small molecule agonists of the TGF-beta/Smad signaling pathway - cell viability counter screen (AID 1346829; active = well fitted curve in the direction sought with a large enough effect in the repeat runs; an effect the other way counts as inactive or inconclusive; note: top concentration of the series differs between compounds; nearly all actives have a fitted effect of over 45% in size)
In short: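 Cytotoxicity counter screen: CellTiter-Glo luminescence (30 min, room temperature) measured in the SBE-bla HEK 293T reporter wells after 5 hr compound treatment at 37 C and the 2 hr substrate step.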

[11] = qHTS assay to identify small molecule agonists of the TGF-beta/Smad signaling pathway (AID 1346859; active = well fitted activation curve with a large enough effect in the signal ratio in the repeat runs, not every such curve was filed as active; the % refers to the signal ratio; note: series mostly up to about 77 µM)
In short: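 Dual-wavelength fluorescence (460/530 nm emission) quantified beta-lactamase expression under the Smad binding element in HEK 293T cells following 5 hr compound treatment at 37 C.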

[12] = molecular target: Thyrotropin-releasing hormone receptor (Homo sapiens) (UniProt P34981); assay: qHTS assay to identify small molecule antagonists of the thyrotropin-releasing hormone receptor (TRHR) signaling pathway (AID 1346877; active = well fitted inhibition curve with a large enough effect in the repeat runs, not every such curve was filed as active; note: series mostly up to about 51 µM)
In short: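 Following an 18 h incubation at 37 °C and a 2 h calcium dye load, TRHR-HEK293 cells were exposed to compound (5 min, room temperature) and challenged with TRH, 1 nM final.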

[13] = qHTS assay to identify small molecule antagonists of the estrogen receptor beta (ER-beta) signaling pathway - cell viability counter screen (AID 1259382; active = well fitted curve in the direction sought with a large enough effect in the repeat runs; an effect the other way counts as inactive or inconclusive; note: nearly all actives have a fitted effect of over 55% in size; note: potency is the fitted concentration of half-maximal effect)
In short: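 In this multiplexed counter screen, cells were seeded at 2,000 per well in medium with 2% charcoal-stripped FBS and incubated 6 hr before compound and 1nM final E2 were added. Sixteen hours later, ATP-based luminescence reported viability.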

[14] = molecular target: Progesterone receptor (Homo sapiens) (UniProt P06401); assay: qHTS assay to identify small molecule antagonists of the progesterone receptor (PR) signaling pathway (AID 1346795; active = well fitted inhibition curve with a large enough effect in the signal ratio in the repeat runs, not every such curve was filed as active; the % refers to the signal ratio; note: potency is the fitted concentration of half-maximal effect)
In short: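 After 6 hr plating at 37C in 2% stripped-serum medium, PR-UAS-bla HEK293T cells got compounds, then 1 nM R5020. Sixteen hours later, LiveBLAzer substrate was applied for 2 hr at room temperature and fluorescence was recorded.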

[15] = qHTS assay to identify small molecule antagonists of the progesterone receptor (PR) signaling pathway - cell viability counter screen (AID 1346798; active = well fitted curve in the direction sought with a large enough effect in the repeat runs; an effect the other way counts as inactive or inconclusive; note: series mostly up to about 92 µM; nearly all actives have a fitted effect of over 50% in size)
In short: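 Viability was determined by ATP-based luminescence (CellTiter-Glo) in PR-UAS-bla HEK293T cells cultured in 2% charcoal-stripped serum and incubated 16 hr with compounds under R5020 stimulation.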

[16] = qHTS assay to identify small molecule agonists of the progesterone receptor (PR) signaling pathway - cell viability counter screen (AID 1346799); note: nearly all actives have a fitted effect of over 45% in size; note: potency is the fitted concentration of half-maximal effect
In short: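 Viability was scored by ATP luminescence (CellTiter-Glo, 30 min, room temperature) in the same wells used for the reporter readout, after 16 hr compound exposure of PR-UAS-bla HEK293T cells.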

[17] = qHTS assay to identify small molecule agonists of the estrogen receptor beta (ER-beta) signaling pathway - cell viability counter screen (AID 1259380; active = well fitted curve in the direction sought with a large enough effect in the repeat runs; an effect the other way counts as inactive or inconclusive; note: nearly all actives have a fitted effect of over 30% in size)
In short: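 CellTiter-Glo read, 30 min RT, same wells as bla assay; cells ER-beta-UAS-bla HEK293T; 16 hr compound, 37C; medium 2% charcoal-stripped FBS.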

[18] = molecular target: Estrogen receptor (Homo sapiens) (UniProt P03372); assay: qHTS assay to identify small molecule agonists of the estrogen receptor alpha (ER-alpha) signaling pathway in the presence of an antagonist (AID 1259383); note: top concentration of the series differs between compounds; nearly all actives have a fitted effect of over 15% in size
In short: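 Stably transfected VM7Luc4E2 reporter cells, kept 5 days in charcoal-stripped serum, received ICI-182,780 at 10.0nM final before compound addition. Following 22hr incubation at 37C and 5% CO2, luciferase signal was read by luminescence.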

[19] = molecular target: Estrogen receptor beta (Homo sapiens) (UniProt Q92731); assay: qHTS assay to identify small molecule agonists of the estrogen receptor beta (ER-beta) signaling pathway (AID 1259377; active = well fitted activation curve with a large enough effect in the signal ratio in the repeat runs, not every such curve was filed as active; the % refers to the signal ratio)
In short: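 Measured by fluorescence intensity from a B/G FRET beta-lactamase substrate (2 h, room temperature) in ER-beta-UAS-bla HEK293T cells treated with DMSO-dissolved compounds for 16 hr at 37C and 5% CO2.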

[20] = molecular target: Estrogen receptor beta (Homo sapiens) (UniProt Q92731); assay: qHTS assay to identify small molecule antagonists of the estrogen receptor beta (ER-beta) signaling pathway (AID 1259378; active = well fitted inhibition curve with a large enough effect in the signal ratio in the repeat runs, not every such curve was filed as active; the % refers to the signal ratio)
In short: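 ER-beta-UAS-bla HEK293T (GripTite) cells in 2% charcoal-stripped FBS medium were preincubated 6 hr at 37C, dosed with compound, then stimulated with 1 nM E2 (final) for 16 hr; beta-lactamase reporter read by B/G FRET fluorescence after 2 hr substrate loading.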

Measured: Potency

Sequence of Androgen receptor (Homo sapiens) (P10275 whole entry, looked up): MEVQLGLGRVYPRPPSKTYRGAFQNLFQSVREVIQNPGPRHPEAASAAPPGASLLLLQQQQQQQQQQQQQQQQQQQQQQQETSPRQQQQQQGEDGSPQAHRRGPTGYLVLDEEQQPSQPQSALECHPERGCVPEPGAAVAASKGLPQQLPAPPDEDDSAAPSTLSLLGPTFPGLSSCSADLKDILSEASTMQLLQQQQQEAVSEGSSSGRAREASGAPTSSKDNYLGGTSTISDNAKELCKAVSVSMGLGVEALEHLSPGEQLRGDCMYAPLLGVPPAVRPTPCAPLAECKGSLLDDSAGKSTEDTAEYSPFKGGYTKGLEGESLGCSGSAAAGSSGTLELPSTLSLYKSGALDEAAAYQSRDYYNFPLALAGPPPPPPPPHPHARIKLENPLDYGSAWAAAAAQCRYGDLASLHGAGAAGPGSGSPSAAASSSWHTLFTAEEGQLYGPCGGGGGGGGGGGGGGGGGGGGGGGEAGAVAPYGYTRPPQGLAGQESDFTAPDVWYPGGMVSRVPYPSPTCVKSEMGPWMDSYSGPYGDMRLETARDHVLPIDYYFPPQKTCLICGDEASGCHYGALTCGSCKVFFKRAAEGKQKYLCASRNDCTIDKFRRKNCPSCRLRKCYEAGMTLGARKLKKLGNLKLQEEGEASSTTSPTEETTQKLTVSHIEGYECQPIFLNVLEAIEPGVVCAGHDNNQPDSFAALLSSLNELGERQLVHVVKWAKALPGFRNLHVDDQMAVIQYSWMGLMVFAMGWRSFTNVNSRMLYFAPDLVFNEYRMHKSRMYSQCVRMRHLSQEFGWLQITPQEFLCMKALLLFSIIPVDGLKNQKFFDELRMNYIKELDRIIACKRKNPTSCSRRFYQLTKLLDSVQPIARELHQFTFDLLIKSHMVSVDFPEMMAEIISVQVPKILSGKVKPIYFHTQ
Sequence of Thyrotropin receptor (Homo sapiens) (P16473 whole entry, looked up): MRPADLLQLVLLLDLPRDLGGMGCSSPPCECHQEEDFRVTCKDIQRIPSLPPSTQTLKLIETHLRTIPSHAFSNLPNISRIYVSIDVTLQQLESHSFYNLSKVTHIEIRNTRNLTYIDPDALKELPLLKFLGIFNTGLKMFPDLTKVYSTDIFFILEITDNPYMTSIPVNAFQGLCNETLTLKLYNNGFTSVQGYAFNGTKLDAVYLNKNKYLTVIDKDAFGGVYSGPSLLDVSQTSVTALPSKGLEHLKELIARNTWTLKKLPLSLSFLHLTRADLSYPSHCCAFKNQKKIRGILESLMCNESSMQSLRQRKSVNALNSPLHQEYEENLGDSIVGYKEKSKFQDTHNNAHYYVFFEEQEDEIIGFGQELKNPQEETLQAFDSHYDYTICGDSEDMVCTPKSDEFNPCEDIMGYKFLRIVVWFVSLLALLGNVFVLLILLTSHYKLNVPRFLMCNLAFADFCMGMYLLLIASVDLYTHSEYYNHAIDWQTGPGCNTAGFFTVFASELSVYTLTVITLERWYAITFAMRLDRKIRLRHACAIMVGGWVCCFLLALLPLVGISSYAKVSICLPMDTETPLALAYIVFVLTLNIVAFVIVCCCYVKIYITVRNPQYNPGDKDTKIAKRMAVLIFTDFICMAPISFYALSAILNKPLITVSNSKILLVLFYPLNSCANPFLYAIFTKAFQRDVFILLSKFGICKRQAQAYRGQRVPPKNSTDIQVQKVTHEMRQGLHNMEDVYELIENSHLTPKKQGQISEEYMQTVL
Sequence of Progesterone receptor (Homo sapiens) (P06401 whole entry, looked up): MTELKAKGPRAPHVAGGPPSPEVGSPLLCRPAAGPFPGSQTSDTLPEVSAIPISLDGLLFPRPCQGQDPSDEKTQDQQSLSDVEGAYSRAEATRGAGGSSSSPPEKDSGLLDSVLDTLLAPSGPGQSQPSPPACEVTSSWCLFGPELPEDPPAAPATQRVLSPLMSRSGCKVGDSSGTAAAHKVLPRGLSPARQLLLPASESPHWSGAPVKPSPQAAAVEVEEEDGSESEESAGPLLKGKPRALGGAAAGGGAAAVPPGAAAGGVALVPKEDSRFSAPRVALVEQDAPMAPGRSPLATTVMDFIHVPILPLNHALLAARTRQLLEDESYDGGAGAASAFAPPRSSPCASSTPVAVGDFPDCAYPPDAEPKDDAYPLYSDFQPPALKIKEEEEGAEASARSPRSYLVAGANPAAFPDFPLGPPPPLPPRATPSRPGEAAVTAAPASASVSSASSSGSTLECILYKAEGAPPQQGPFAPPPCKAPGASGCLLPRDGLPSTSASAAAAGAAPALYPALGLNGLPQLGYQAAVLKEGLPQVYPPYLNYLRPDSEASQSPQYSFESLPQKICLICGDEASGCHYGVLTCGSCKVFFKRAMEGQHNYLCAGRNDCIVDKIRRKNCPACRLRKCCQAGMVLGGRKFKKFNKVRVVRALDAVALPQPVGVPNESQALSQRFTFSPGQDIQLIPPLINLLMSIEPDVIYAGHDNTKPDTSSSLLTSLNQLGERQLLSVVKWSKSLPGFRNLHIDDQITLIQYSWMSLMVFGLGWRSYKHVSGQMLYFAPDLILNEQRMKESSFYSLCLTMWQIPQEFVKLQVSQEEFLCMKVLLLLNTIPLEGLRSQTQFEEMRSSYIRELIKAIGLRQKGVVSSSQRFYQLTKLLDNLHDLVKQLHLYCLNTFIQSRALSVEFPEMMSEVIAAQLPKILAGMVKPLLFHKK
Sequence of Estrogen receptor (Homo sapiens) (P03372 whole entry, looked up): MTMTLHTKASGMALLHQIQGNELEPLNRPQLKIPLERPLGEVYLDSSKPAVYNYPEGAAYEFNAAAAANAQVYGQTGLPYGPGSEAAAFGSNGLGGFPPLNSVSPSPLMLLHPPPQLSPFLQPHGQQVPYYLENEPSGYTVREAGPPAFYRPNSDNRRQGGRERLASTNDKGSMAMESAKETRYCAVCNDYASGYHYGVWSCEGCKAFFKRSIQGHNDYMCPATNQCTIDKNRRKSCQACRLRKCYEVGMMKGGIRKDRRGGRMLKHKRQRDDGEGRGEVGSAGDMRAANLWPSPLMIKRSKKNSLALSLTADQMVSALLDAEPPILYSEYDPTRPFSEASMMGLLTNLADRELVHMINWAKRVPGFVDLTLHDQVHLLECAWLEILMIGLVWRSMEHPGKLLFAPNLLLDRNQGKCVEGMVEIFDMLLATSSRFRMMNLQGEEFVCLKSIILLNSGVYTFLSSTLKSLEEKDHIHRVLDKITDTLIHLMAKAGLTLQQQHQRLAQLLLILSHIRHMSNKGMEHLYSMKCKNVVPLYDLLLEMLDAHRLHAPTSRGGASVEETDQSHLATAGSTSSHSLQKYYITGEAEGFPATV
Sequence of Thyrotropin-releasing hormone receptor (Homo sapiens) (P34981 whole entry, looked up): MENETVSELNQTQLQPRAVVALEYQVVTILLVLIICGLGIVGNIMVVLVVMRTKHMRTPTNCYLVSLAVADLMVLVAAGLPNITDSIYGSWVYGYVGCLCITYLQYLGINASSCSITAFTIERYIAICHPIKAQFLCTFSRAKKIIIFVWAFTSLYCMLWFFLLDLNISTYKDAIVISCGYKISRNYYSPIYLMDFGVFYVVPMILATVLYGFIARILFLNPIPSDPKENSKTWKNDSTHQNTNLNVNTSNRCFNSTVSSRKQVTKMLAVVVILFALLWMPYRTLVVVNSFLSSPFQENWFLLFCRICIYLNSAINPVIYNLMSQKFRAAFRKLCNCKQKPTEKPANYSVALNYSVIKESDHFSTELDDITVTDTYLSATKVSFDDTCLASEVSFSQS
Sequence of Estrogen receptor beta (Homo sapiens) (Q92731 whole entry, looked up): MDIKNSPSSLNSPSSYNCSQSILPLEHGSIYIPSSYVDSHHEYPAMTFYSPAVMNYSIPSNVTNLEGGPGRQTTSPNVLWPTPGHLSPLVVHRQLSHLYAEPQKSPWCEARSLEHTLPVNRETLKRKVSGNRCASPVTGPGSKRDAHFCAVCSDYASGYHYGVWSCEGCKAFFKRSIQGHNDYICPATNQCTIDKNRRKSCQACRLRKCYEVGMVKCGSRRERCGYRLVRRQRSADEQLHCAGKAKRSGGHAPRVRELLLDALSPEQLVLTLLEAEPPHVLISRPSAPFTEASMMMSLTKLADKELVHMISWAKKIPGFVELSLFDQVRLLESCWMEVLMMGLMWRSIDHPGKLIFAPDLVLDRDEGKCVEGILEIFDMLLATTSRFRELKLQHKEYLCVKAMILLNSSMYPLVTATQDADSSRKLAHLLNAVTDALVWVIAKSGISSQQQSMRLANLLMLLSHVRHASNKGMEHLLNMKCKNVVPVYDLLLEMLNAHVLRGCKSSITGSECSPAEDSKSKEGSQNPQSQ

CCCCCN(CCCCC)C(=O)C(CCC(=O)O)NC(=O)c1ccc(Cl)c(Cl)c1 (stereo not given)
not listed: [13] | [14] | [15] | [16] | [17] | [18] | [19] | [20]
inactive: all other assays above

C1COCCO1
not listed: [5] | [6] | [17] | [18] | [19] | [20]
inactive: all other assays above

CCCCCCCCCCC1CO1 (stereo not given)
not listed: [4] | [18] | [19] | [20]
inactive: all other assays above

NC(=O)c1c(Cl)cccc1Cl
not listed: [4] | [9] | [14] | [17] | [19] | [20]
inactive: all other assays above

CCO[Si](CCCN=C=O)(OCC)OCC
not listed: [4] | [17] | [19] | [20]
inactive: all other assays above

C=C(C)C1CC=C(C)C(O)C1 (stereo not given)
active: [8] 17.3 µM
not listed: [4] | [14] | [16] | [17] | [19] | [20]
inactive: all other assays above

Cc1c(F)cc2c(=O)c(C(=O)O)cn3c2c1CCC3C (stereo not given)
not listed: [11] | [15] | [17] | [18] | [19] | [20]
inactive: all other assays above

CO[Si](CCCNCCC[Si](OC)(OC)OC)(OC)OC
not listed: [4] | [13] | [14] | [15] | [19] | [20]
inactive: all other assays above

CC1=CC(C)C(C=O)C(C)C1 (stereo not given)
not listed: [4] | [6] | [12] | [14] | [15] | [18] | [19] | [20]
inactive: all other assays above

C=C(C)C(=O)NCCC[N+](C)(C)C
inactive: [1] | [2] | [3] | [17] | [5] | [7] | [8] | [14] | [16] | [10] | [11]

CSc1nc(NC2CC2)nc(NC(C)(C)C)n1
active: [2] 1.54 µM | [14] 61.1 µM
not listed: [4] | [5] | [6] | [12] | [18] | [19] | [20]
inactive: all other assays above

C1C2OC2C2C1C1CC2C2OC12 (stereo not given)
not listed: [4] | [5] | [6] | [18] | [19] | [20]
inactive: all other assays above

CO
not listed: [4] | [15] | [17] | [18] | [19] | [20]
inactive: all other assays above

c1ccc(SCCSc2ccccc2)cc1
not listed: [1] | [6] | [14] | [17] | [18]
inactive: all other assays above

CC(=O)c1ccc(C)cc1
not listed: [2] | [4] | [13] | [17] | [18] | [19] | [20]
inactive: all other assays above

CN(C)CCn1nnnc1SCC1=C(C(=O)O)N2C(=O)[C@@H](NC(=O)Cc3csc(N)n3)[C@H]2SC1
not listed: [2] | [9] | [18] | [19] | [20]
inactive: all other assays above

C=C(C)[C@@H]1CCC2=CC(=O)C[C@@H](C)[C@]2(C)C1
not listed: [2] | [4] | [12] | [13] | [14] | [15] | [19]
inactive: all other assays above

CCCC(C)C(=O)O (stereo not given)
active: [13] 37 µM | [16] 18.5 µM
not listed: [4] | [9] | [15] | [17] | [18] | [19] | [20]
inactive: all other assays above

Cc1ccc(Nc2ccc(O)c3c2C(=O)c2ccccc2C3=O)cc1
inactive: [1] | [2] | [13] | [7] | [8] | [14] | [15] | [9] | [10] | [11] | [12]

Nc1ncnc2c1ncn2Cc1c(F)cccc1Cl
not listed: [2] | [4] | [9] | [19] | [20]
inactive: all other assays above

CCCCc1ccc(N)cc1
not listed: [2] | [4] | [12]
inactive: all other assays above
